Source: PubChem (National Center for Advancing Translational Sciences (NCATS))
HP1b chromo inh = HP1-beta chromodomain-methylated histone interaction inhibition; actives 0.56% (n = 390,000); Potency, µM (doses to about 114 µM), inactives show at the highest dose activity change, negative = inhibition, usual class: inhibitors; P83916; AlphaScreen HP1-beta / biotin-H3K9me3 peptide binding; also: nearly all actives have a fitted effect of over 70% in size
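HP1-beta protein (50 nM final) preincubated 30 min at room temperature with biotinylated H3(1-18)K9me3 peptide (50 nM) in PBS pH 7.4, 0.01% Tween-20, then compound added for 30 min. AlphaScreen streptavidin donor/nickel chelate acceptor beads (10 ug/mL final), 30 min dark, luminescence read.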
G9a inh = G9a (human) methyltransferase inhibition | Q96KQ7 | G9a H3K9 monomethylation, AlphaScreen, 2 h | Potency, µM (titrated, usually from 102 µM), inactives show top-dose activity, negative = inhibition, actives largely listed as inhibitors | actives 8.8% (n = 350,000); also: % is scaled to controls: 0 for no effect and ±100 for the full control effect; nearly all actives have a fitted effect of over 75% in size
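AlphaScreen read-out: biotin-H3K9 peptide (500 nM) methylation by 20 nM enzyme with 20 uM SAM, 2 h at room temperature after 15 min compound preincubation; anti-monomethyl H3K9 antibody plus donor/acceptor beads, 10 min dark.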
PLK1 PBD block = blocks phosphopeptide binding to human PLK1 polo-box domain. actives 2.8% (n = 360,000). Plk1 PBD binding of FITC phosphopeptide, fluorescence polarization. P53350. Potency, µM, for the others: max response, negative = inhibition, usual class: inhibitors; also: series mostly up to about 57 µM; % is scaled to controls: 0 for no effect and ±100 for the full control effect; nearly all actives have a fitted effect of over 65% in size
ALOX12 inh = ALOX12 (human) lipoxygenase inhibition; actives 1.1% (n = 580,000); Potency, µM (doses to about 108 µM), for the others: at the highest dose activity change, negative = inhibition, hits mostly inhibitors; purified 12hLO, xylenol orange hydroperoxide absorbance; AID 1671190; P18054; also: % is scaled to controls: 0 for no effect and ±100 for the full control effect
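Purified human 12hLO at 150 nM in 25 mM Hepes, 0.01% Triton X-100, pH 7.0, preincubated 15 min at room temperature with compound. Reaction started with 40 uM arachidonic acid, 30 min at room temperature. Hydroperoxide measured by Fe-xylenol orange, 573/405 nm absorbance ratio.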
JMJD2A Tudor = JMJD2A Tudor domain (human) inhibition; actives 4.4% (n = 390,000); AID 504339; Potency, µM (highest dose often 114 µM), for inactives: at the top dose activity change, negative = inhibition, usual class: inhibitors; AlphaScreen JMJD2A-Tudor / H3K4me3 peptide binding; O75164; also: % is scaled to controls: 0 for no effect and ±100 for the full control effect; nearly all actives have a fitted effect of over 50% in size
BAZ2B block = BAZ2B (human) inhibition; Q9UIF8; AlphaScreen BAZ2B-H3K14Ac peptide displacement; Potency, µM (top dose mostly 114 µM), inactives show top-dose activity change, negative = inhibition, most hits filed as inhibitors; actives 4.4% (n = 360,000); AID 504333; also: % is scaled to controls: 0 for no effect and ±100 for the full control effect; nearly all actives have a fitted effect of over 60% in size
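Protein-peptide AlphaScreen: BAZ2B 50 nM, b-H3K14Ac 50 nM, 1x PBS pH 7.4 + 0.01% Tween-20. Preincubation 30 min RT; cpd 30 min RT (top 110 uM); beads 20 min RT, light-protected.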
* = called active by the depositor; ! = a repeat was not active; [ ] = dose if it differs, or a comment. In the library only some 9% were active in any assay of this set; here they are far more common. Calls follow the shape of the dose curve; as a rule, active = well fitted curve in the direction sought with a large enough effect; inconclusive = small, poorly fitted or top-dose-only effect, or another doubt; inactive = no such curve, though single readings can be large; an effect the other way counts as inactive or inconclusive. Potency is read from the fitted curve at half-maximal effect.

Results for COc1cccc2cc(C(=O)NNC(=O)c3ccc(Br)cc3)c(=O)oc12 ?
HP1b chromo inh: inconclusive; G9a inh: 44.7µM*; PLK1 PBD block: -26.8%; ALOX12 inh: -17.1%; JMJD2A Tudor: 79.4µM*; BAZ2B block: -7.8%

What do the screens show for `CC1(C)CCC2=C(O1)c1ccccc1C(=O)C2=O`?
G9a inh: 14.1µM*!; ALOX12 inh: inconclusive

How did Cc1ccc(NCc2nnc(SCC(=O)O)n2Cc2ccccc2)cc1Cl do in these assays?
HP1b chromo inh: 30.9%; G9a inh: -30.6%; PLK1 PBD block: -10.8%; ALOX12 inh: -2.9%; JMJD2A Tudor: -14.7%; BAZ2B block: -31.3%

What do the screens show for `Cc1ccc(NC2=CC(=O)C(=O)c3ccccc32)cc1`?
HP1b chromo inh: -29.2%; G9a inh: inconclusive; PLK1 PBD block: -8.7%; ALOX12 inh: -22.0%; JMJD2A Tudor: inconclusive; BAZ2B block: 39.8µM*

Results for CCOc1cc(N2CCOCC2)c(OCC)cc1NC(=O)CSc1ccccc1C(=O)O ?
HP1b chromo inh: 12.8%; G9a inh: 7.94µM*; PLK1 PBD block: -5.0%; ALOX12 inh: inconclusive; JMJD2A Tudor: -32.6%; BAZ2B block: 79.4µM*

What do the screens show for `CC1(C)CCC(=O)c2ccccc21`?
HP1b chromo inh: 15.8%; PLK1 PBD block: -7.2%; ALOX12 inh: -1.8%; JMJD2A Tudor: 5.5%

What do the screens show for `FC(F)(F)c1ccccc1-n1c(-c2cnccn2)n[nH]c1=S`?
HP1b chromo inh: 45.3%; G9a inh: inconclusive; PLK1 PBD block: -10.5%; ALOX12 inh: inconclusive; JMJD2A Tudor: -15.5%; BAZ2B block: -29.0%

How did O=C(NC(=S)Nc1cccc(NC(=S)NC(=O)c2ccccc2)c1)c1ccccc1 do in these assays?
HP1b chromo inh: -11.3%; PLK1 PBD block: -29.1%; ALOX12 inh: 14.1µM*; JMJD2A Tudor: -26.2%

What do the screens show for `O=C(Nc1cccc(C(F)(F)F)c1)c1nn(-c2ccccc2)c(=O)c2ccccc12`?
ALOX12 inh: 4.3%

What do the screens show for `COc1ccc(-c2ccc(C3C(C#N)=C(N)Oc4n[nH]c(C)c43)o2)cc1` (configuration not stated)?
HP1b chromo inh: -27.2%; G9a inh: inconclusive; PLK1 PBD block: -4.4%; ALOX12 inh: inconclusive; JMJD2A Tudor: inconclusive; BAZ2B block: 50.1µM*

How did O=C(NCCC1=CCCCC1)NC12CC3CC(CC(C3)C1)C2 do in these assays?
HP1b chromo inh: 26.6%; G9a inh: 15.2%[59 µM]; PLK1 PBD block: -7.7%; ALOX12 inh: inconclusive; JMJD2A Tudor: -5.6%; BAZ2B block: 7.6%

Results for Cc1ccc(C)c2c1NC(C(=O)O)C1CC=CC21 (configuration not stated) ?
HP1b chromo inh: 22.4µM*; JMJD2A Tudor: 20µM*

What do the screens show for `CC(=O)NC1=NN(C(C)=O)C(C)(c2ccccc2)S1` (configuration not stated)?
HP1b chromo inh: 8.9%; G9a inh: inconclusive; PLK1 PBD block: -1.9%; ALOX12 inh: 16.6%; JMJD2A Tudor: -1.7%; BAZ2B block: 44.7µM*

How did CCN(CC(=O)Nc1ccc2c(c1)OCO2)CC(=O)Nc1ccccc1C(F)(F)F do in these assays?
HP1b chromo inh: 23.8%; G9a inh: 12.4%[12.7 µM]; PLK1 PBD block: -9.3%; ALOX12 inh: 393.6%; JMJD2A Tudor: -22.9%; BAZ2B block: 1.6%

What do the screens show for `Cc1ccc(N2CC(C(=O)Nc3ccccc3C(=O)NC3CCCCC3)CC2=O)cc1C` (configuration not stated)?
HP1b chromo inh: -11.0%; PLK1 PBD block: -8.9%; ALOX12 inh: -2.4%; JMJD2A Tudor: 20µM*

How did CNc1ccc(S(=O)(=O)NCC(=O)NCCCc2ccccc2)cc1[N+](=O)[O-] do in these assays?
HP1b chromo inh: 1.0%; G9a inh: 39.8µM*; PLK1 PBD block: 5.97µM*; JMJD2A Tudor: inconclusive; BAZ2B block: 50.1µM*

How did CCSc1nnc(-c2sc3nnc(-c4ccccc4)c(-c4ccccc4)c3c2N)o1 do in these assays?
HP1b chromo inh: 177.1%; PLK1 PBD block: 15µM*; ALOX12 inh: 238.3%; JMJD2A Tudor: 59.1%; BAZ2B block: 53.5%

How did CN1CCN(C(=S)c2cn(Cc3ccccc3)c3ccccc23)CC1 do in these assays?
HP1b chromo inh: 7.0%; G9a inh: 44.7µM*; PLK1 PBD block: 3.4%; ALOX12 inh: -10.9%; JMJD2A Tudor: inconclusive; BAZ2B block: inconclusive

How did CC(C)COc1ccc(-c2nnc(-c3ccncc3)o2)cc1 do in these assays?
HP1b chromo inh: 13.6%; G9a inh: 1.9%; PLK1 PBD block: -8.2%; ALOX12 inh: -3.4%; JMJD2A Tudor: -12.8%; BAZ2B block: 13.4%

Results for Fc1ccc(Cn2c(SCc3ccc(F)c(C(F)(F)F)c3)nnc2C(F)(F)F)cc1 ?
HP1b chromo inh: 101.3%; G9a inh: 67.4%; PLK1 PBD block: -2.2%; ALOX12 inh: 7.6%; JMJD2A Tudor: 25.5%; BAZ2B block: 16.9%

How did COc1ccc(S(=O)(=O)Oc2ccc3c(c2)O/C(=C\c2cccnc2)C3=O)cc1 do in these assays?
HP1b chromo inh: -23.7%; G9a inh: 39.8µM*; PLK1 PBD block: -13.0%; ALOX12 inh: -6.2%; JMJD2A Tudor: inconclusive; BAZ2B block: inconclusive

What do the screens show for `O=C(CCCN1C(=O)/C(=C/c2ccccc2Cl)SC1=S)N1CCCC1`?
HP1b chromo inh: inconclusive; G9a inh: -5.9%[12.7 µM]; PLK1 PBD block: -12.5%; ALOX12 inh: -18.7%; JMJD2A Tudor: 14.1µM*; BAZ2B block: 14.1µM*

Results for COc1ccc(NC(=O)COc2ccc(-c3ccccc3)cc2)cc1 ?
HP1b chromo inh: 25.7%; G9a inh: inconclusive; PLK1 PBD block: -6.7%; ALOX12 inh: 0.0%; JMJD2A Tudor: -13.4%; BAZ2B block: 0.5%

What do the screens show for `COc1cccc(CN2C(=O)C3(SCC(=O)N3c3ccc(C(C)C)cc3)c3ccccc32)c1` (configuration not stated)?
HP1b chromo inh: 22.1%; G9a inh: -25.5%[59 µM]; ALOX12 inh: inconclusive; JMJD2A Tudor: -16.2%; BAZ2B block: -24.0%

How did Cc1cc(CNC(=O)c2cccnc2Cl)c2ccccc2n1 do in these assays?
HP1b chromo inh: 23.2%; G9a inh: inconclusive; PLK1 PBD block: -6.9%; ALOX12 inh: inconclusive; JMJD2A Tudor: -7.6%; BAZ2B block: -35.5%

What do the screens show for `CCOC(=O)N1CCN(C(=O)CSc2nc(-c3cccc(C)c3)ns2)CC1`?
HP1b chromo inh: -5.4%; G9a inh: 31.6µM*; PLK1 PBD block: 6.7µM*; ALOX12 inh: inconclusive; JMJD2A Tudor: 31.6µM*; BAZ2B block: -5.1%

How did CCN1CCN(c2ccc(S(=O)(=O)N3CCCCC3)cc2NC(=O)c2ccc(C)o2)CC1 do in these assays?
HP1b chromo inh: -6.2%; G9a inh: 39.8µM*; PLK1 PBD block: -5.0%; JMJD2A Tudor: -23.4%; BAZ2B block: -7.4%
